About 2,000 (36%) of roughly 5,500 compounds were called active. Roughly 18% stayed inconclusive and do not appear here. Rule as the data show it: active = normalized growth mostly below about 0.91 (no sharp cut-off); inconclusive = no clear call, values can overlap the other calls; inactive = mostly above about 0.92. The list shows a part of the results.
Assay: chemical genetic growth profiling, strain panel (AID 1159580);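 also: tested at 20 µM; growth read once vehicle control cultures reached saturation at 30 °C; 1 = growth at the plate median or of vehicle wells; lower values mean less growth of the strain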
Settings: S. cerevisiae deletion strains, growth OD

Measured: normalized growth

COc1ccc(C(c2ccc(OC)cc2)C(Cl)(Cl)Cl)cc1
active: locus YJL129C, strain trk1, active compounds read low 0.847
inactive: locus YAL013W, strain DEP1, active compounds read low 1 | locus YAL021C, strain ccr4, active compounds read low 0.989 | locus YAL026C, strain drs2, active compounds read low 1.01 | locus YAL030W, strain snc1, active compounds read low 1.02 | locus YBL061C, strain skt5, active compounds read low 1.01 | locus YBR009C, strain hhf1, active compounds read low 1.01 | locus YBR021W, strain FUR4, active compounds read low 0.974 | locus YBR023C, strain chs3, active compounds read low 0.998 | locus YBR171W, strain sec66, active compounds read low 1 | locus YBR229C, strain ROT2, active compounds read low 0.997 | locus YBR231C, strain swc5, active compounds read low 1.01 | locus YBR279W, strain paf1, active compounds read low 1.02 | locus YCL011C, strain gbp2, active compounds read low 1.02 | locus YCL016C, strain dcc1, active compounds read low 1.01 | locus YCL029C, strain bik1, active compounds read low 0.981 | locus YCL061C, strain MRC1, active compounds read low 1.01 | locus YCL069W, strain vba3, active compounds read low 1.02 | locus YCR088W, strain abp1, active compounds read low 1.01 | locus YDL005C, strain med2, active compounds read low 1.01 | locus YDL035C, strain GPR1, active compounds read low 0.999 | locus YDL040C, strain nat1, active compounds read low 1.02 | locus YDL074C, strain BRE1, active compounds read low 0.986 | locus YDL101C, strain DUN1, active compounds read low 0.996 | locus YDL134C, strain PPH21, active compounds read low 1 | locus YDL185W, strain tfp1, active compounds read low 0.981 | locus YDL192W, strain arf1, active compounds read low 0.992 | locus YDR001C, strain nth1, active compounds read low 1.01 | locus YDR069C, strain doa4, active compounds read low 0.992 | locus YDR101C, strain arx1, active compounds read low 0.995 | locus YDR137W, strain rgp1, active compounds read low 0.959 | locus YDR150W, strain NUM1, active compounds read low 1 | locus YDR159W, strain sac3, active compounds read low 0.972 | locus YDR162C, strain NBP2, active compounds read low 1.01 | locus YDR195W, strain ref2 1.07 | locus YDR297W, strain sur2, active compounds read low 1 | locus YDR318W, strain mcm21, active compounds read low 0.996 | locus YDR334W, strain swr1, active compounds read low 1.03 | locus YDR335W, strain msn5, active compounds read low 1.01 | locus YDR388W, active compounds read low 0.988 | locus YDR392W, strain spt3, active compounds read low 0.957 | locus YDR502C, strain sam2, active compounds read low 0.989 | locus YEL003W, strain gim4, active compounds read low 0.994 | locus YEL037C, strain rad23, active compounds read low 1.01 | locus YEL061C, strain CIN8 (second series), active compounds read low 1.01 | locus YEL061C, strain CIN8, active compounds read low 0.995 | locus YER015W, strain faa2, active compounds read low 0.984 | locus YER016W, strain bim1, active compounds read low 1.02 | locus YER110C, active compounds read low 0.984 | locus YER111C, strain swi4, active compounds read low 1.01 | locus YER155C, strain BEM2 (second series), active compounds read low 1 | locus YER155C, strain BEM2, active compounds read low 0.989 | locus YER167W, strain BCK2, active compounds read low 0.996 | locus YFR010W, strain ubp6, active compounds read low 1.01 | locus YGL078C, strain dbp3, active compounds read low 0.991 | locus YGL086W, strain mad1, active compounds read low 1.02 | locus YGL167C, strain pmr1, active compounds read low 1.01 | locus YGL173C, strain kem1, active compounds read low 1 | locus YGL227W, strain vid30, active compounds read low 1.01 | locus YGL240W, strain doc1, active compounds read low 1.02 | locus YGL248W, strain PDE1, active compounds read low 0.987 | locus YGL253W, strain hxk2, active compounds read low 0.997 | locus YGR078C, strain PAC10, active compounds read low 1.01 | locus YGR135W, strain pre9, active compounds read low 0.994 | locus YGR229C, strain SMI1, active compounds read low 1 | locus YGR252W, strain gcn5, active compounds read low 0.947 | locus YHR013C, strain ard1, active compounds read low 0.949 | locus YHR027C, strain rpn1, active compounds read low 1 | locus YHR030C, strain SLT2, active compounds read low 1 | locus YHR079C, strain IRE1 (second series), active compounds read low 0.979 | locus YHR094C, strain hxt1, active compounds read low 0.994 | locus YHR129C, strain ARP1, active compounds read low 1 | locus YHR142W, strain chs7, active compounds read low 0.988 | locus YHR200W, strain rpn10, active compounds read low 0.985 | locus YIL066C, strain RNR3, active compounds read low 0.977 | locus YIL073C, strain SPO22, active compounds read low 0.952 | locus YIL125W, strain kgd1, active compounds read low 0.996 | locus YIR030C, strain dcg1, active compounds read low 0.998 | locus YJL092W, strain hpr5, active compounds read low 1.01 | locus YJL095W, strain BCK1 (second series), active compounds read low 1.02 | locus YJL095W, strain BCK1, active compounds read low 1.03 | locus YJL115W, strain asf1, active compounds read low 1.01 | locus YJL134W, strain LCB3, active compounds read low 0.989 | locus YJL154C, strain vps35, active compounds read low 1.01 | locus YJL164C, strain tpk1, active compounds read low 0.988 | locus YJL166W, strain qcr8, active compounds read low 0.992 | locus YJL168C, strain set2, active compounds read low 0.989 | locus YJL187C, strain SWE1 (second series), active compounds read low 0.997 | locus YJL187C, strain SWE1, active compounds read low 1.03

Source: PubChem BioAssay AID1159580 (chemical genetic matrix, 2015)
